Here are results for 14 molecules from PubChem BioAssay (NCI).

Each structure is given as a SMILES string. The panel holds about 83,000 compounds, 20% with a hit somewhere; the sample as a whole holds those more often.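 In brief: 96-well plates, 48 h treatment, single concentration, percent growth endpoint.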 Unmarked numbers belong to inactive results. Activity calls are given as the source filed them. The calls were made as follows: active = growth percent below 10; inactive = the rest.

This experiment concerns MDA-MB-468 breast. Briefly: NCI-60 one-dose screen, 48 h (100 = growth as untreated, 0 = no growth, -100 = all killed). To be noted: 10 µM unless noted.
For `COc1ccc2nc(N=Nc3c(O)ccc4ccccc34)sc2c1`, the growth is 25.3%.
As to `CCCN1C(=O)/C(=c2\sc3n(c2=O)NC2C(N=3)N(CC)C(=O)N2CC)c2ccccc21` (centres undefined), the growth was 14.6%.
For the molecule `Nc1cccc(Cl)c1N`, the growth was -21.1% (active).
The same measure for `COC(=O)CNC(=O)[C@]12CCC(C)(C)C[C@H]1C1=CC[C@@H]3[C@@]4(C)Cc5c([nH]c6ccccc56)C(C)(C)[C@@H]4CC[C@@]3(C)[C@]1(C)CC2`: 102%; for `Cc1ccc(-c2nc3nc(-c4ccccc4)nc(N4CCCNCC4)c3o2)cc1`: -67.5% (active).
Turning to `COC1OC(C(COC(C)=O)OC(C)=O)C(OC(C)=O)C(OC(C)=O)C1OC(C)=O` (centres undefined), the growth is 109%.
For the molecule `O=S(=O)(CC(O)(c1ccccc1)c1ccccc1)CC(O)(c1ccccc1)c1ccccc1`, the growth is 77.4%.
For `COc1ccc(-c2nn(-c3cccc(Cl)c3)cc2-c2c(C#N)c(=O)n3[nH]c(-c4ccc(C)cc4)nc3c2C#N)cc1`, the growth was -1.87% (active).
As to `CCCCCCCCCCCCCCCCCC(=O)OCCCCCCCCCCCCC`, the growth was 117%.
Consider `O=C1NC(=S)NC(=O)C1=Cc1cn(Cc2ccccn2)c2ccccc12`, for which the growth was -40.6% (active).
The result for `CCN(CC)S(=O)(=O)c1ccc(S(=O)(=O)N2CCC[C@@H](C(=O)N3CCN(C(=O)OC(C)(C)C)CC3)C2)cc1` reads 15.6%; that for `CC1CCN(C(=S)SCC(=O)NC(=O)c2ccccc2)CC1`, 119%; that for `COc1ccc(C(=O)C2CC2c2ccc(Cl)cc2)cc1` (centres undefined), 98.3%.
For `CC(=O)OC[C@H]1OC(Sc2sc(C(=O)c3ccc(Cl)cc3)c(N)c2-c2nc3ccccc3s2)[C@H](OC(C)=O)[C@@H](OC(C)=O)[C@@H]1OC(C)=O` (some centres undefined), the growth was 112%.
